Screening results deposited in PubChem by National Center for Advancing Translational Sciences (NCATS).
The full list was thinned out, with hits kept by preference.
DT40 TDP1 CPT = growth inhibition of DT40 Tdp1-/-;hTDP1 cells with camptothecin (screen for TDP1 inhibitors); chicken DT40 Tdp1-/-;hTDP1 cells + 20 nM CPT, ATP luminescence, 48 h; Potency, µM (series often up to 46.2 µM), for inactives: at the highest dose activity change, negative = growth inhibition, usual class: inhibitors; 12% of 420,000 active; AID 686979; further: potency means the concentration at half of the fitted maximal effect; nearly all actives have a fitted effect of over 55% in size
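Chicken DT40 Tdp1-/- cells stably complemented with human TDP1 were seeded at 400 cells/well in medium containing 20 nM camptothecin, exposed to pin-transferred compounds, and grown at 37 °C for at least 48 hr. Viability was read as ATP luminescence.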
ALOX12 inh = inhibitors of human 12S-lipoxygenase ALOX12; P18054; purified 12hLO, xylenol orange hydroperoxide absorbance; Potency, µM (top dose mostly 108 µM), for inactives: at the top dose activity change, negative = inhibition, most hits filed as inhibitors; 1.1% of 580,000 active; AID 1671190; further: potency means the concentration at half of the fitted maximal effect
Target sequence (P18054 whole entry, looked up): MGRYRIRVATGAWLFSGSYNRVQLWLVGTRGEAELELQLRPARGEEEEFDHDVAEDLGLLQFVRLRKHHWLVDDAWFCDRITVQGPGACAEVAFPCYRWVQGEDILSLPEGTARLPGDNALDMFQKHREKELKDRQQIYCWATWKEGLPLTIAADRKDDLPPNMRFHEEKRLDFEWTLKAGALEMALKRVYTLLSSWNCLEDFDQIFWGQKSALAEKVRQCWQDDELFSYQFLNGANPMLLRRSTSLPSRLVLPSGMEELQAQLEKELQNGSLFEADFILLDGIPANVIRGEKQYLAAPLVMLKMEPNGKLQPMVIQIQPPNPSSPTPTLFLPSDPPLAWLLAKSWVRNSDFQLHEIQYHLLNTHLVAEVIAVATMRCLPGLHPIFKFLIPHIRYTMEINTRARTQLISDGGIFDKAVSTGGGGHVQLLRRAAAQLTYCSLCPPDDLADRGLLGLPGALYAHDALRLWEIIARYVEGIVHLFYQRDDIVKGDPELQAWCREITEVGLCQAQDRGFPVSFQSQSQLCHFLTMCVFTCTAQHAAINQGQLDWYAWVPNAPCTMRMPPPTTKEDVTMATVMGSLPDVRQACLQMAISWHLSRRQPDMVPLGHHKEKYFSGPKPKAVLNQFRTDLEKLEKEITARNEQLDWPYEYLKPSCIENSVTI
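Hydroperoxide product was detected by ferrous iron/xylenol orange as the 573 to 405 nm absorbance ratio. Arachidonic acid at 40 uM (final) was turned over for 30 min at room temperature by 150 nM human 12hLO, pH 7.0 Hepes buffer, after 15 min compound preincubation.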
HT1080 IDH1KD tx = toxicity to HT-1080 IDH1 knockdown cells (counter line); HT-1080 IDH1 knockdown viability, ATP luminescence, 48 h; AID 686971; 2% of 360,000 active; Potency, µM (doses to about 46.1 µM), inactives show at the highest dose activity, negative = toxicity, actives largely listed as cytotoxic;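 further: potency means the concentration at half of the fitted maximal effect; 0% = DMSO wells and -100% = cell-free medium wells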
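CellTiter-Glo luminescence after 48 h compound exposure at 37 degrees C of IDH1-knockdown HT-1080 cells in 5% FBS RPMI. %Activity scaled between DMSO wells and cell-free media wells, with curves fitted and assigned curve classes.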
DT40 TDP1 no CPT = qHTS for Inhibitors of human tyrosyl-DNA phosphodiesterase 1 (TDP1): qHTS in cells in absence of CPT; DT40 Tdp1-/- hTDP1 cells, no CPT, ATP luminescence, 48 h; Potency, µM (doses to about 46.2 µM), inactives show top-dose activity change, negative = growth inhibition, actives largely listed as inhibitors; 15% of 420,000 active; AID 686978, 2013; further: potency means the concentration at half of the fitted maximal effect; nearly all actives have a fitted effect of over 55% in size
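Stably hTDP1-transfected Tdp1-null chicken DT40 cells were treated with library compounds minus camptothecin and grown for at least 48 hr at 37 °C, after which cellular ATP was quantified by luminescence.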
HT1080-NT tox = kills 2HG-producing HT-1080-NT fibrosarcoma cells | HT-1080-NT fibrosarcoma viability, CellTiter-Glo ATP luminescence, 48 h | 1.6% of 360,000 active | Potency, µM (titrated, usually from 46.1 µM), for the others: top-dose activity, negative = less viability, actives largely listed as cytotoxic | AID 686970;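 further: NT is the 2HG producing partner of a matched IDH1 knockdown line; potency means the concentration at half of the fitted maximal effect; 0% = DMSO-treated cells and -100% = media-only wells without cells; nearly all actives have a fitted effect of over 55% in size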
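Viability by CellTiter-Glo luminescence after 48 h compound exposure at 37C of HT-1080-NT cells (750/well, RPMI, 5% FBS). % activity scaled between DMSO wells and medium-only wells, then curve-fitted and categorized by curve class.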
IL-1B inflam inh = inflammasome signaling inhibition, IL-1 beta readout. 4.7% of 360,000 active. THP-1 LPS/ATP IL-1B secretion, AlphaLISA, 16 h; stronger effect = lower value. AID 743279. activity change, % at 57.5 µM; in the data active means activity change below about -50%; inconclusive means mostly about -30% to -49%
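THP-1 cells pretreated 1 hr with compounds (up to 57.5 uM final), then stimulated with LPS (250 ng/mL final) plus ATP (1.25 mM final); secreted IL-1B measured by AlphaLISA after 16 hr, decreased signal indicating inhibition.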
Active calls of the source: *; ? = inconclusive; . = not tested or not shown; [ ] = dose if it differs, or a comment. Unless noted, the call rests on the fitted dose curve; in most records, active means well fitted curve in the direction sought with a large enough effect; inconclusive means small, poorly fitted or top-dose-only effect, or another doubt; inactive means no such curve, though single readings can be large; an effect the other way counts as inactive or inconclusive. Unless noted, on the % scale 0 is the no-effect control and ±100 the full control effect.

SMILES	DT40 TDP1 CPT	ALOX12 inh	HT1080 IDH1KD tx	DT40 TDP1 no CPT	HT1080-NT tox	IL-1B inflam inh
CNC(=S)N(Cc1ccc(OC)cc1)Cc1cc2ccc(C)cc2[nH]c1=O	-20%	-12%	-3%	?	-3%	3
CC(=O)Nc1ccc(-c2csc(N/N=C\c3ccncc3)n2)cc1	-24%	-4%	4%	?	9%	-3
Cc1ccsc1C(=O)N1CCOc2ccc(CN3CCc4ccccc4C3)cc2C1	.	21%	.	.	.	.
CSS(=O)(=O)c1cccc2cccnc12	5.8µM*	?	-4%	5.8µM*	-12%	-8
CC(Oc1ccc(F)cc1)C(=O)Nc1ccccc1C(=O)N1CCCCC1 (stereo not drawn)	15µM*	-5%	-8%	?	1%[9.24 µM]	11
Cc1csc(C)[n+]1CCC1CCCCC1	?	.	.	13µM*	.	.
C=CCC1(O)CCN(C)CC1C (stereo not drawn)	.	13%	.	.	.	.
CCn1c(/C=C2/C(=O)N(C)c3ccccc32)nc2ccccc2c1=O	?	-19%	-20%	16µM*	-18%	-16
CC(NC(=O)c1ccc(C(C)(C)C)cc1)C(=O)NCc1ccc(C(=O)O)cc1 (stereo not drawn)	.	20%	.	.	.	.
CCOCCn1c(SCc2ccc(Cl)cc2)nc2c1c(=O)[nH]c(=O)n2C	.	5%	.	.	.	.
CCCCCCCNC(=O)C1(CC2CC(c3cccc(Br)c3)=NO2)CCN(C(=O)CCCCCBr)CC1 (stereo not drawn)	23µM*	40µM*	?	26µM*	16µM*	?
CCN(CC)CCCNC(=O)c1oc2c(c1C)-c1nn(Cc3ccc(Cl)cc3)cc1CC2	?	?	.	18µM*	.	.
O=C(c1ccc(Cn2ccn3nc4c(c3c2=O)CCCC4)cc1)N1CCN(c2ccccc2F)CC1	.	39%	.	.	.	.
CCCCNc1nc2c(c(=O)n(C)c(=O)n2C)n1CC(O)COc1ccccc1C (stereo not drawn)	21µM*	19%	.	18µM*	.	.
O=C(Nc1ccc2c(c1)OCCO2)c1cc2cc(Br)ccc2[nH]1	.	14µM*	.	.	.	.
CS(=O)(=O)c1ccc(C(=O)N2CCN(S(=O)(=O)c3ccc(C4CCCCC4)cc3)CC2)cc1	?	-3%	-8%	-24%	-8%	18
COc1ccc(C2C(=O)N(C3CCCCCC3)CC(=O)N2Cc2ccccc2)cc1OC (stereo not drawn)	?	11%	1%	?	9%	-7
COCCC(=O)N(Cc1ccc2c(c1)OCO2)C(C(=O)NC1CCCCC1)c1ccncc1 (stereo not drawn)	-7%	?	-3%	?	1%	21
Cc1cccc(C(=O)N2CCCN(C)c3ccccc32)c1	.	47%	.	.	.	.
C=CCC[C@H](Cc1ccc(F)cc1)C(=O)OC[C@@H](Cc1c[nH]c2ccccc12)NC(=O)[C@@H](CC=C)CC(=O)N[C@@H](CO)Cc1ccccc1	?	?	?	23µM*	?	-30
COc1ccc(CNC(=O)c2ccc3c(c2)N(Cc2ccccc2F)C(=O)c2ccccc2S3(=O)=O)cc1	-11%	0%	.	-17%	.	.
Cc1ccc(Cn2cc(S(=O)(=O)c3ccc(Cl)cc3)c(=O)c3cc(F)ccc32)cc1	-28%	-3%	-25%	7.3µM*	1%	-10
O=C(Oc1ccc(Nc2ncnc3ccccc23)cc1)c1cccnc1	-14%	-6%	5%	?	-6%	19
O=C(NCc1ccc2c(c1)OCO2)c1n[nH]c(=O)c2ccccc12	?	6%	-13%	?	-20%	-3
